Measurements: PubChem BioAssay (Tox21)
Records with an inconclusive call do not appear. Calls of active or inactive are those of the source. Unless noted, calls follow the shape of the dose curve; as a rule, active = well fitted curve in the direction sought with a large enough effect in the repeat runs; inconclusive = weak or mixed curves; inactive = no such curve, though single readings can be large; an effect the other way counts as inactive or inconclusive.

Columns and labels:
[1] = qHTS assay for small molecule agonists of the p53 signaling pathway (AID 651631; calls by dose curve; also: nearly all actives have a fitted effect of over 15% in size)
How it was run: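 Agonist mode screen using a stably integrated beta-lactamase gene under p53 response elements in HCT-116 cells. Compound exposure lasts 16 h at 37 °C; fluorescence intensity is measured following 2 h FRET substrate loading.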

[2] = qHTS assay for small molecules that induce genotoxicity in human embryonic kidney cells expressing luciferase-tagged ATAD5 (AID 651632); also: nearly all actives have a fitted effect of over 15% in size
How it was run: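 Concentration-response screen for ATAD5 upregulation in HEK293T luciferase reporter cells; 16 hr treatment at 37C, then luminescence after 30 min with Amplite at room temperature.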

[3] = qHTS assay for small molecule agonists of the p53 signaling pathway - cell viability (AID 651633; calls by dose curve;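 also: p53RE-bla HCT reporter cells with a stable beta-lactamase p53 reporter; series mostly up to about 83 µM; nearly all actives have a fitted effect of over 30% in size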)
How it was run: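 p53RE-bla cells were treated with compound for 16 hours at 37 C. Cytotoxicity was then measured as CellTiter-Glo luminescence after 30 min at room temperature.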

[4] = qHTS assay for small molecules that induce genotoxicity in human embryonic kidney cells expressing luciferase-tagged ATAD5 - cell viability (AID 651634; calls by dose curve; also: nearly all actives have a fitted effect of over 25% in size)
How it was run: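 15.5 hr compound or vehicle exposure of HEK293T cells expressing luciferase-tagged ATAD5 at 37C; live-cell protease activity is read by fluorescence after 30 min of CellTiter-Fluor.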

[5] = qHTS assay for small molecule disruptors of the mitochondrial membrane potential - cell viability (AID 720634; calls by dose curve;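 also: human HepG2 liver cancer cells; series mostly up to about 83 µM; nearly all actives have a fitted effect of over 20% in size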)
How it was run: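 In this qHTS format, HepG2 cells plated overnight were pinned with compound, incubated 1 hr, and assayed for ATP luminescence with CellTiter-Glo after m-MPI dye addition.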

[6] = qHTS assay to test for compound auto fluorescence at 590 nm (red) in HepG2 cells (AID 720674)
How it was run: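 HepG2 cells, 2,000 per well in MEM with 10% FBS, attached overnight at 37 C, then got 23 nL compound or DMSO. After 1 hr at 37 C, 5% CO2, red fluorescence was read at 540/590 nm against Rose Bengal sodium as reference.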

[7] = qHTS assay to test for compound auto fluorescence at 535 nm (green) in HepG2 cells (AID 720675)
[8] = qHTS assay to test for compound auto fluorescence at 460 nm (blue) in HEK293 cells (AID 720678)
How it was run: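 Auto fluorescence in the blue band was quantified as triamterene equivalency. HEK293 cells were seeded at 2,000/well, dosed after a 4-5 hr attachment, and kept overnight at 37C before the 405/460 nm reading.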

[9] = qHTS assay to test for compound auto fluorescence at 590 nm (red) in HEK293 cells (AID 720679)
How it was run: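 Autofluorescence equivalency to Rose Bengal sodium, 540/590nm, in HEK293 cells exposed overnight to 23 nL compound per well.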

[10] = qHTS assay to test for compound auto fluorescence at 535 nm (green) in HEK293 cells (AID 720680)
[11] = qHTS assay to test for compound auto fluorescence at 460 nm (blue) in HEK293 cell free culture (AID 720681)
How it was run: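 Compounds were added to cell-free DMEM with 10% FBS and fluorescence read directly. The blue channel used 405 nm excitation and 460 nm emission, with triamterene as the reference fluorophore.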

[12] = qHTS assay to test for compound auto fluorescence at 535 nm (green) in HEK293 cell free culture (AID 720682)
How it was run: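 No cells present: wells hold DMEM supplemented with 10% FBS, into which compound or vehicle is pinned. Green emission is then recorded (485 nm excitation, 535 nm emission) and scaled to fluorescein.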

[13] = qHTS assay to test for compound auto fluorescence at 590 nm (red) in HEK293 cell free culture (AID 720683)
How it was run: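 Cell-free wells of DMEM with 10% FBS received compound, and intrinsic fluorescence was read at excitation/emission 540/590 nm. Values expressed as equivalence to Rose Bengal sodium.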

[14] = qHTS assay to test for compound auto fluorescence at 590 nm (red) in HepG2 cell free culture (AID 720684)
How it was run: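 Auto fluorescence equivalency versus Rose Bengal sodium, red channel Ex/Em 540/590 nm; compounds in cell-free MEM/10% FBS; DMSO vehicle control.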

[15] = qHTS assay to test for compound auto fluorescence at 535 nm (green) in HepG2 cell free culture (AID 720686)
[16] = qHTS assay to test for compound auto fluorescence at 460 nm (blue) in HepG2 cells (AID 720687)
How it was run: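 HepG2 cells in MEM with 10% FBS, attached overnight at 37 C, were exposed to compound or DMSO for 1 hr at 37 C, 5% CO2. Blue fluorescence was read at 405/460 nm, with triamterene as reference fluorophore.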

[17] = molecular target: Glucocorticoid receptor (Homo sapiens) (UniProt P04150); assay: qHTS assay to identify small molecule agonists of the glucocorticoid receptor (GR) signaling pathway (AID 720691; active = well fitted activation curve with a large enough effect in the signal ratio in the repeat runs, not every such curve was filed as active; the % refers to the signal ratio)
How it was run: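 Measures GR pathway activation through a GRE-beta-lactamase reporter stably integrated in HeLa cells, with 18 h compound treatment at 37 C and fluorescence detection using a FRET substrate.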

[18] = qHTS assay to test for compound auto fluorescence at 460 nm (blue) in HepG2 cell free culture (AID 720685)
How it was run: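 Cell-free plates of MEM plus 10% FBS received 23 nL compound or DMSO vehicle; blue-channel (405/460 nm) intensity scored against triamterene as reference fluorophore.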

[19] = molecular target: Glucocorticoid receptor (Homo sapiens) (UniProt P04150); assay: qHTS assay to identify small molecule antagonists of the glucocorticoid receptor (GR) signaling pathway (AID 720692; active = well fitted inhibition curve with a large enough effect in the signal ratio in the repeat runs, not every such curve was filed as active; the % refers to the signal ratio)
How it was run: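 Tox21 10K library screened in concentration-response for blockade of dexamethasone (5 nM final)-induced GRE-bla reporter activity in HeLa cells; 18 h treatment, fluorescence read.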

[20] = qHTS assay for small molecule disruptors of the mitochondrial membrane potential (AID 720635)
How it was run: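 HepG2 cells exposed to compound 1 hr at 37C, then Mito-MPS dye 30 min. Ratio read of aggregate (540/590 nm) versus monomer (490/535 nm) fluorescence.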

Measured: Potency

Sequence of Glucocorticoid receptor (Homo sapiens) (P04150 whole entry, looked up): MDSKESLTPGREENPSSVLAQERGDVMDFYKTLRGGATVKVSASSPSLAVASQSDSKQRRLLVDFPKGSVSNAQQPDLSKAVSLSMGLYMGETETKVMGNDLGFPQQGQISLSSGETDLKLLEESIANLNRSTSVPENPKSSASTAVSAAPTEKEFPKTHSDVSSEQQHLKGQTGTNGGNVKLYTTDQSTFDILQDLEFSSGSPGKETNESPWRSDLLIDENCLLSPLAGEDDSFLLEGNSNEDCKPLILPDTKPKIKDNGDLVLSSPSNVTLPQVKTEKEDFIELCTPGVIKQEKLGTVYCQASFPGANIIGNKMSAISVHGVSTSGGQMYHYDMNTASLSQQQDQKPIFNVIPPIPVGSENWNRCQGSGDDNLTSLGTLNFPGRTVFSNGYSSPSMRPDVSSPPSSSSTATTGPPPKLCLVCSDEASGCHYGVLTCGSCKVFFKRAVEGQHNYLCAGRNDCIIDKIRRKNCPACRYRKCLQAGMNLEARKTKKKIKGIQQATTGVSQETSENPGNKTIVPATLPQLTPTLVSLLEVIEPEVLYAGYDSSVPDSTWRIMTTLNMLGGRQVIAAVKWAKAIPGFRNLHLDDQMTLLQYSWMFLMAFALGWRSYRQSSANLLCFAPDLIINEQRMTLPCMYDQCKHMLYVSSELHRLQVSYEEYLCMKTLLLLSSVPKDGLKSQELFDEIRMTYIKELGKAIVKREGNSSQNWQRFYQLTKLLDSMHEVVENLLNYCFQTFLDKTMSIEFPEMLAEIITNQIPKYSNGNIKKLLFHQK

c1ccc([C@H]2CN3CCSC3=N2)cc1
not listed: [18] | [19] | [20]
inactive: all other assays above

NC(=O)c1ccc([N+](=O)[O-])cc1
not listed: [14] | [17] | [20]
inactive: all other assays above

CCCCC(CC)COC(=O)c1ccccc1O (stereo unspecified)
not listed: [12] | [18] | [20]
inactive: all other assays above

CCOC(=O)[C@H](CCc1ccccc1)N[C@@H](C)C(=O)N1[C@H](C(=O)O)C[C@@H]2CCC[C@@H]21
not listed: [11] | [14] | [18] | [19] | [20]
inactive: all other assays above

CCC(C)C1CCCCC1=O (stereo unspecified)
not listed: [3] | [17] | [19]
inactive: all other assays above

Nc1c2c(nc3ccccc13)CCCC2O (stereo unspecified)
not listed: [3]
inactive: all other assays above

C=CCOCC(CC)(CO)COCC=C
not listed: [3] | [19]
inactive: all other assays above

COC(=O)c1ccc(C)cc1C1=NC(C)(C(C)C)C(=O)N1 (stereo unspecified)
not listed: [12] | [17] | [20]
inactive: all other assays above

CC(=O)Nc1ccc(S(N)(=O)=O)cc1
not listed: [14] | [20]
inactive: all other assays above

Nc1nc2c(ncn2COC(CO)CO)c(=O)[nH]1
not listed: [5] | [19] | [20]
inactive: all other assays above

N=C(N)c1ccc2cc(OC(=O)c3ccc(N=C(N)N)cc3)ccc2c1
not listed: [14] | [17] | [19] | [20]
inactive: all other assays above

O=[N+]([O-])c1ccc(F)cc1F
not listed: [3] | [17] | [18] | [19]
inactive: all other assays above

CN1CC(=O)NC1=N
not listed: [3] | [11] | [14]
inactive: all other assays above
